Reference: the supplement of paper PMC7411054

Legend:
Details in all cases: treatment time: 24 h
A549-ACTB-RAB5A [1] = test: lowest phenotypically active concentration; higher = less potent
Procedure, shortened: (§1)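 Two criteria together defined phenotypic activity: deviation and reproducibility. Deviation meant ≥3 of 4 wells beyond the 95th percentile of Euclidean distances in solvent control wells, and reproducibility meant a median replicate Pearson correlation above the 95th percentile of non-replicates. Wells had been treated for 24 h at 0.3, 1, 3 or 9 µM in fifteen gene-edited A549, HepG2 and WPMY1 reporter lines before live imaging.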

A549-CANX-COX4 [2] = test: as above
Procedure, shortened: as §1

A549-GM130-SQSTM1 [3] = test: as above
Procedure, shortened: as §1

A549-TP53BP1-CLTA [4] = test: as above
Procedure, shortened: as §1

A549-TUBA1B-RELA [5] = test: as above
Procedure, shortened: as §1

HepG2-GM130-SQSTM1 [6] = test: as above
Procedure, shortened: as §1

A549-ACTB-RAB5A [7] = test: phenotypically active (imaging signature differs from DMSO and reproducible) at any of 0.3-9 uM (binary (1 = active, 0 = inactive)); higher = active
Procedure, shortened: as §1

A549-CANX-COX4 [8] = test: as above
Procedure, shortened: as §1

A549-GM130-SQSTM1 [9] = test: as above
Procedure, shortened: as §1

A549-TP53BP1-CLTA [10] = test: as above
Procedure, shortened: as §1

A549-TUBA1B-RELA [11] = test: as above
Procedure, shortened: as §1

HepG2-ACTB-RAB5A = test: as above
Procedure, shortened: as §1

HepG2-CANX-COX4 = test: as above
Procedure, shortened: as §1

HepG2-GM130-SQSTM1 [12] = test: as above
Procedure, shortened: as §1

HepG2-TP53BP1-CLTA = test: as above
Procedure, shortened: as §1

HepG2-TUBA1B-RELA = test: as above
Procedure, shortened: as §1

WPMY1-CANX-COX4 = test: as above
Procedure, shortened: as §1

WPMY1-GM130-SQSTM1 = test: as above
Procedure, shortened: as §1

WPMY1-TP53BP1-CLTA = test: as above
Procedure, shortened: as §1

WPMY1-TUBA1B-RELA = test: as above
Procedure, shortened: as §1

CC(C)NCCCn1c(Sc2cc3c(cc2I)OCO3)nc2c(N)ncnc21
active: phenotypically active (A549-ACTB-RAB5A [7]) 1 | phenotypically active (A549-CANX-COX4 [8]) 1 | phenotypically active (A549-GM130-SQSTM1 [9]) 1 | phenotypically active (A549-TP53BP1-CLTA [10]) 1 | phenotypically active (A549-TUBA1B-RELA [11]) 1 | phenotypically active (HepG2-ACTB-RAB5A) 1 | phenotypically active (HepG2-CANX-COX4) 1 | phenotypically active (HepG2-GM130-SQSTM1 [12]) 1 | phenotypically active (HepG2-TP53BP1-CLTA) 1 | phenotypically active (HepG2-TUBA1B-RELA) 1 | phenotypically active (WPMY1-CANX-COX4) 1 | phenotypically active (WPMY1-GM130-SQSTM1) 1 | phenotypically active (WPMY1-TP53BP1-CLTA) 1 | phenotypically active (WPMY1-TUBA1B-RELA) 1
≤ 0.3 µM: lowest phenotypically active concentration (A549-ACTB-RAB5A [1]) | lowest phenotypically active concentration (A549-CANX-COX4 [2]) | lowest phenotypically active concentration (A549-GM130-SQSTM1 [3]) | lowest phenotypically active concentration (A549-TP53BP1-CLTA [4]) | lowest phenotypically active concentration (A549-TUBA1B-RELA [5]) | lowest phenotypically active concentration (HepG2-GM130-SQSTM1 [6])

COc1ccc2[nH]c(C(=O)c3ccccc3)cc2c1
active: phenotypically active (A549-ACTB-RAB5A [7]) 1 | phenotypically active (A549-CANX-COX4 [8]) 1 | phenotypically active (A549-GM130-SQSTM1 [9]) 1 | phenotypically active (A549-TP53BP1-CLTA [10]) 1 | phenotypically active (A549-TUBA1B-RELA [11]) 1 | phenotypically active (HepG2-ACTB-RAB5A) 1 | phenotypically active (HepG2-CANX-COX4) 1 | phenotypically active (HepG2-GM130-SQSTM1 [12]) 1 | phenotypically active (HepG2-TP53BP1-CLTA) 1 | phenotypically active (HepG2-TUBA1B-RELA) 1 | phenotypically active (WPMY1-CANX-COX4) 1 | phenotypically active (WPMY1-GM130-SQSTM1) 1 | phenotypically active (WPMY1-TP53BP1-CLTA) 1 | phenotypically active (WPMY1-TUBA1B-RELA) 1
≤ 0.3 µM: lowest phenotypically active concentration (A549-ACTB-RAB5A [1]) | lowest phenotypically active concentration (A549-CANX-COX4 [2]) | lowest phenotypically active concentration (A549-GM130-SQSTM1 [3]) | lowest phenotypically active concentration (A549-TP53BP1-CLTA [4]) | lowest phenotypically active concentration (A549-TUBA1B-RELA [5]) | lowest phenotypically active concentration (HepG2-GM130-SQSTM1 [6])

C[C@@H]1CN(CC(=O)Nc2ccc3c(c2)Cc2cccc(-c4cc(=O)cc(N5CCOCC5)o4)c2S3)C[C@H](C)O1
9 µM: lowest phenotypically active concentration (A549-CANX-COX4 [2]) | lowest phenotypically active concentration (A549-TP53BP1-CLTA [4]) | lowest phenotypically active concentration (A549-TUBA1B-RELA [5])
3 µM: lowest phenotypically active concentration (A549-ACTB-RAB5A [1]) | lowest phenotypically active concentration (A549-GM130-SQSTM1 [3]) | lowest phenotypically active concentration (HepG2-GM130-SQSTM1 [6])
active: phenotypically active (A549-ACTB-RAB5A [7]) 1 | phenotypically active (A549-CANX-COX4 [8]) 1 | phenotypically active (A549-GM130-SQSTM1 [9]) 1 | phenotypically active (A549-TP53BP1-CLTA [10]) 1 | phenotypically active (A549-TUBA1B-RELA [11]) 1 | phenotypically active (HepG2-ACTB-RAB5A) 1 | phenotypically active (HepG2-CANX-COX4) 1 | phenotypically active (HepG2-GM130-SQSTM1 [12]) 1 | phenotypically active (HepG2-TP53BP1-CLTA) 1 | phenotypically active (HepG2-TUBA1B-RELA) 1 | phenotypically active (WPMY1-CANX-COX4) 1 | phenotypically active (WPMY1-GM130-SQSTM1) 1 | phenotypically active (WPMY1-TP53BP1-CLTA) 1 | phenotypically active (WPMY1-TUBA1B-RELA) 1

Cc1n[nH]c2ccc(-c3cncc(OC[C@@H](N)Cc4ccccc4)c3)cc12
≤ 0.3 µM: lowest phenotypically active concentration (A549-ACTB-RAB5A [1]) | lowest phenotypically active concentration (A549-CANX-COX4 [2]) | lowest phenotypically active concentration (A549-GM130-SQSTM1 [3]) | lowest phenotypically active concentration (A549-TP53BP1-CLTA [4]) | lowest phenotypically active concentration (A549-TUBA1B-RELA [5]) | lowest phenotypically active concentration (HepG2-GM130-SQSTM1 [6])
active: phenotypically active (A549-ACTB-RAB5A [7]) 1 | phenotypically active (A549-CANX-COX4 [8]) 1 | phenotypically active (A549-GM130-SQSTM1 [9]) 1 | phenotypically active (A549-TP53BP1-CLTA [10]) 1 | phenotypically active (A549-TUBA1B-RELA [11]) 1 | phenotypically active (HepG2-ACTB-RAB5A) 1 | phenotypically active (HepG2-CANX-COX4) 1 | phenotypically active (HepG2-GM130-SQSTM1 [12]) 1 | phenotypically active (HepG2-TP53BP1-CLTA) 1 | phenotypically active (HepG2-TUBA1B-RELA) 1 | phenotypically active (WPMY1-CANX-COX4) 1 | phenotypically active (WPMY1-GM130-SQSTM1) 1 | phenotypically active (WPMY1-TP53BP1-CLTA) 1 | phenotypically active (WPMY1-TUBA1B-RELA) 1

CCC(=O)N1CCN(c2ccc(-n3c(=O)ccc4cnc5ccc(-c6cnc7ccccc7c6)cc5c43)cc2C(F)(F)F)CC1 [Torin 1]
active: phenotypically active (A549-ACTB-RAB5A [7]) 1 | phenotypically active (A549-CANX-COX4 [8]) 1 | phenotypically active (A549-GM130-SQSTM1 [9]) 1 | phenotypically active (A549-TP53BP1-CLTA [10]) 1 | phenotypically active (A549-TUBA1B-RELA [11]) 1 | phenotypically active (HepG2-ACTB-RAB5A) 1 | phenotypically active (HepG2-CANX-COX4) 1 | phenotypically active (HepG2-GM130-SQSTM1 [12]) 1 | phenotypically active (HepG2-TP53BP1-CLTA) 1 | phenotypically active (HepG2-TUBA1B-RELA) 1 | phenotypically active (WPMY1-CANX-COX4) 1 | phenotypically active (WPMY1-GM130-SQSTM1) 1 | phenotypically active (WPMY1-TP53BP1-CLTA) 1 | phenotypically active (WPMY1-TUBA1B-RELA) 1
≤ 0.3 µM: lowest phenotypically active concentration (A549-ACTB-RAB5A [1]) | lowest phenotypically active concentration (A549-CANX-COX4 [2]) | lowest phenotypically active concentration (A549-GM130-SQSTM1 [3]) | lowest phenotypically active concentration (A549-TP53BP1-CLTA [4]) | lowest phenotypically active concentration (A549-TUBA1B-RELA [5]) | lowest phenotypically active concentration (HepG2-GM130-SQSTM1 [6])

COc1cc(N2CCN(C)CC2)ccc1Nc1nccc(-c2cn(C)c3cnccc23)n1
3 µM: lowest phenotypically active concentration (A549-GM130-SQSTM1 [3])
9 µM: lowest phenotypically active concentration (A549-CANX-COX4 [2])
1 µM: lowest phenotypically active concentration (A549-ACTB-RAB5A [1]) | lowest phenotypically active concentration (A549-TP53BP1-CLTA [4]) | lowest phenotypically active concentration (A549-TUBA1B-RELA [5]) | lowest phenotypically active concentration (HepG2-GM130-SQSTM1 [6])
active: phenotypically active (A549-ACTB-RAB5A [7]) 1 | phenotypically active (A549-CANX-COX4 [8]) 1 | phenotypically active (A549-GM130-SQSTM1 [9]) 1 | phenotypically active (A549-TP53BP1-CLTA [10]) 1 | phenotypically active (A549-TUBA1B-RELA [11]) 1 | phenotypically active (HepG2-ACTB-RAB5A) 1 | phenotypically active (HepG2-CANX-COX4) 1 | phenotypically active (HepG2-GM130-SQSTM1 [12]) 1 | phenotypically active (HepG2-TP53BP1-CLTA) 1 | phenotypically active (HepG2-TUBA1B-RELA) 1 | phenotypically active (WPMY1-CANX-COX4) 1 | phenotypically active (WPMY1-GM130-SQSTM1) 1 | phenotypically active (WPMY1-TP53BP1-CLTA) 1 | phenotypically active (WPMY1-TUBA1B-RELA) 1
